Screening results (PubChem BioAssay)
HT1080NT lethal – kills 2HG-producing HT-1080-NT fibrosarcoma cells; HT-1080-NT fibrosarcoma viability, CellTiter-Glo ATP luminescence, 48 h; Potency, µM (series often up to 46.1 µM), for the others: at the highest dose activity, negative = less viability, usual class: cytotoxic; 360,000 tested, 1.6% active; AID 686970;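 also: NT is the 2HG producing partner of a matched IDH1 knockdown line; potency is read from the fitted curve at half-maximal effect; 0% = DMSO-treated cells and -100% = media-only wells without cells; nearly all actives have a fitted effect of over 55% in size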
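Read-out is CellTiter-Glo luminescence after 10 minutes at room temperature, following 48 hours' compound treatment of HT-1080-NT cells (750 cells/well, RPMI, 5% FBS, 37 degrees C).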
TDP1 cell CPT – growth inhibition of DT40 Tdp1-/-;hTDP1 cells with camptothecin (screen for TDP1 inhibitors). Potency, µM (top dose mostly 46.2 µM), for the others: at the top dose activity change, negative = growth inhibition, hits mostly inhibitors. AID 686979. chicken DT40 Tdp1-/-;hTDP1 cells + 20 nM CPT, ATP luminescence, 48 h. 420,000 tested, 12% active; also: potency is read from the fitted curve at half-maximal effect; nearly all actives have a fitted effect of over 55% in size
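Cell growth measured by CellTiter-Glo luminescence after a minimum 48 h, 37 C compound exposure with 20 nM CPT in Tdp1-knockout DT40 cells stably expressing hTDP1, seeded 400/well; qHTS titration format.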
IL1B secr inh – inhibitors of inflammasome signaling (IL-1 beta secretion). THP-1 LPS/ATP IL-1B secretion, AlphaLISA, 16 h; stronger effect = lower value. activity change, % at 57.5 µM. 360,000 tested, 4.7% active; in the data active = activity change below about -50%; inconclusive = mostly about -30% to -49%
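Secreted IL-1B measured by AlphaLISA bead assay after 16 h compound exposure of THP-1 cells; compounds (final up to 57.5 uM) added 1 h before LPS (250 ng/mL) and ATP (1.25 mM) stimulation; lower signal means less secretion.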
HT1080 IDH1KD tx – toxicity to HT-1080 IDH1 knockdown cells (counter line); Potency, µM (doses to about 46.1 µM), for the others: at the highest dose activity, negative = toxicity, hits mostly cytotoxic; HT-1080 IDH1 knockdown viability, ATP luminescence, 48 h; 360,000 tested, 2% active;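 also: potency is read from the fitted curve at half-maximal effect; 0% = DMSO wells and -100% = cell-free medium wells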
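Luminescent ATP read-out (CellTiter-Glo, 10 min at room temperature) after 48 h compound exposure at 37 °C gave viability of IDH1-knockdown HT-1080 cells. Activity was normalised to DMSO and cell-free wells, then fitted as concentration-response curves.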
TDP1 cell noCPT – qHTS for Inhibitors of human tyrosyl-DNA phosphodiesterase 1 (TDP1): qHTS in cells in absence of CPT | DT40 Tdp1-/- hTDP1 cells, no CPT, ATP luminescence, 48 h | Potency, µM (titrated, usually from 46.2 µM), without a hit: top-dose activity change, negative = growth inhibition, hits mostly inhibitors | 420,000 tested, 15% active | AID 686978, 2013; also: potency is read from the fitted curve at half-maximal effect; nearly all actives have a fitted effect of over 55% in size
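Compound effects on proliferation are scored in DT40 Tdp1-/-;hTDP1 cells in the absence of CPT. ATP levels (CellTiter-Glo luminescence) are recorded after a ≥48 hr, 37 °C incubation.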
Starred values were filed as active, the others as inactive; i = inactive; u = inconclusive; x = no result shown; [ ] = dose if it differs, or a comment. Only some compounds are listed: those with a hit (about 19% of all), similar ones and a draw of the others. Unless noted, calls follow the shape of the dose curve; as a rule, active = well fitted curve in the direction sought with a large enough effect; inconclusive = small, poorly fitted or top-dose-only effect, or another doubt; inactive = no such curve, though single readings can be large; an effect the other way counts as inactive or inconclusive. Unless noted, % is scaled to controls: 0 for no effect and ±100 for the full control effect.

SMILES	HT1080NT lethal	TDP1 cell CPT	IL1B secr inh	HT1080 IDH1KD tx	TDP1 cell noCPT
CCOC(=O)C1CCCCN1C(=O)c1cnn(-c2nccc(-c3cc(C)sc3C)n2)c1C1CC1 (centres undefined)	x	-9%[9.04 µM]	x	x	u
COc1ccc(F)cc1-c1cc(C(=O)Nc2ccc(C)c(NS(C)(=O)=O)c2)[nH]n1	u	18µM*	-54*	u	16µM*
Cc1ccc(OC(C)C(=O)Nc2ccccc2C(=O)N2CCOCC2)cc1 (centres undefined)	7%	-3%	i	-10%	10%
O=c1[nH]c(-c2ccccc2)cs1	6%	-30%	16	-9%	-21%
O=C(Nc1c(C(=O)N2CCN(c3ccccc3)CC2)oc2ccccc12)c1ccc(Br)o1	x	23µM*	x	x	21µM*
CN(CCO)C(=O)c1cn(C2CCN(Cc3c(F)cccc3Cl)CC2)nn1	x	-16%[9.04 µM]	x	x	-9%
CCC(=O)N1CCc2cc(Br)cc(S(=O)(=O)NCC3CCCN3CC)c21 (centres undefined)	5%	-16%	32	1%	-8%
CCCC1Cc2c(sc(N)c2C#N)CO1 (centres undefined)	3%	-25%	-9	2%	-28%
O=c1c2c(nc3c(-c4ccccc4)c[nH]n13)CCC2	11µM*	u	18	u	16µM*
CCCCCCCCCCCCCCCC(=O)OCC1OC(n2ccc(N)nc2=O)C(O)C1O (centres undefined)	-1%	0.52µM*	0	-11%	0.65µM*
N#Cc1ccc(CN2CCC3(CCNCC3)CC2)cc1	x	u	x	x	18µM*
NC(=O)C1CN(C(=O)c2cccc(S(=O)(=O)N3CCc4ccccc43)c2)c2ccccc2O1 (centres undefined)	0%	u	37	-4%	u
Cc1[nH]c2ccccc2c1C(c1ccccn1)N1CCC(C)CC1 (centres undefined)	3%	21µM*	-107*	8%	21µM*
O=c1c2c([nH]c3ccccc13)CCCCCC2	2%	23µM*	30	-12%	16µM*
O=C(CC(Sc1ccc(Br)cc1)C(=O)O)c1ccc(F)cc1 (centres undefined)	-24%	9.2µM*	-92*	-12%	4.6µM*
CCCCCC(=O)N/N=C(\C)c1ccccn1	1%	5.8µM*	47	-24%	5.8µM*
CC1(C(=O)NS(=O)(=O)c2cccc(C#N)c2)CCN1C(=O)C1(c2ccc(Cl)cc2)CCC1 (centres undefined)	-6%	8%	-14	6%	5%
C=CCc1cccc(CNc2nc3ccccc3n2C(C)C)c1O	u	u	0	11µM*	u
COc1ccc(S(=O)(=O)NCC(c2ccco2)N2CCc3ccccc32)cc1 (centres undefined)	-12%	u	-16	-11%	15µM*
CCC(=O)N1c2ccccc2CC1C(=O)NCCc1ccccc1C (centres undefined)	x	u	x	x	-21%
CC1=C(C(=O)N(C)C)CC(CC(=O)NC2CCCCC2)C(=O)N1CCC1=CCCCC1 (centres undefined)	0%	-5%	-21	2%	u
O=C1NC[C@H](c2ccccc2)N(CCc2cccc3ccccc23)C1=O	1%	u	4	-7%	-86%
O=C(Nc1cccc(-n2cnnn2)c1)c1cccc(Cl)c1	9%	u	-20	12%	u
Clc1ccc(NC2(c3nnnn3C3CCCCC3)CCCCC2)cc1	-14%	18µM*	3	-9%	21µM*
CC(=O)c1cccc(NC(=O)c2cc(S(=O)(=O)N3CCOCC3)cs2)c1	-1%	-11%	0	8%	-20%
CCOC(=O)C(=O)NNc1ccc(Cl)cc1	3.7µM*	25%	-15	4.1µM*	-11%
Cc1ccc(-n2nnnc2CSc2nnc(-c3ccc(O)cc3)o2)cc1	4%	-27%	13	2%	u
COc1ccccc1CSc1nc2n(n1)C(c1ccccc1)C(C(=O)Nc1ccc(C)cc1)=C(C)N2 (centres undefined)	x	16µM*	x	x	23µM*
